In PubChem BioAssay AID2069 (Sanford-Burnham Center for Chemical Genomics, 2009) one finds inhibition data, which are given here for 93 molecules.

The whole screen tested about 1,200 compounds, of which about 210 (18%) were called active. A selection follows. A number with no mark means an inactive call. No stated cut-off is given here; in the data, active means inhibition above about 30%; inactive means the rest.

The nature of this experiment: HTRF signal interference by compounds, confirmation, artefact control for SUMOylation inhibitor project, biochemical, uHTS (AID 2069). Particulars: HTRF interference counterscreen, fluorescence, at 35 µM, active compounds read high. On the technique in general: Time-resolved FRET reads energy transfer from a long-lived donor to a nearby acceptor.
As usually defined, the inhibition is the change of the read-out against control, counted positive when it falls. `Cc1ccc(CSc2nnc(SCC(=O)N/N=C/c3c[nH]c4ccccc34)s2)cc1`: the inhibition is -3.9%.

Consider `O=[N+]([O-])c1cc(C=Nc2cccc3c(O)cccc23)ccc1Cl`, for which the inhibition was -17.1%.

In the case of `COCCN(CCOC)S(=O)(=O)c1ccc(C(=O)Nc2nc3c(s2)CCc2ccccc2-3)cc1`, the inhibition is 36.7% (active).

As for `O=C(NC(=S)Nc1cccc2c(O)cccc12)c1ccco1`, the inhibition is -6.9%.

On to `Cc1ccc(C)c(S(=O)(=O)C(C#N)c2nc3ccccc3nc2N2CCCC2)c1` (stereo not drawn), for which the inhibition is 1.8%.

Consider `COc1ccc(/C=C/c2nnc(NC(=O)CSc3ccc(C)cc3)s2)cc1`, for which the inhibition is 9.65%.

Consider `Cc1n[nH]c(=S)n(NC(=O)/C=C/C(=O)Nn2c(=S)[nH]nc(C)c2=O)c1=O`, for which the inhibition was 51.5% (active).

Regarding `O=C(NCc1ccccc1)c1ccc2nc(-c3ccco3)c(-c3ccco3)nc2c1`, the inhibition is 15.6%.

With `COc1cccc(NC(=O)Nc2nnc(-c3ccccc3SCc3ccccc3)s2)c1`, the inhibition is 2.35%.

Regarding `Cc1cccn2cc(-c3ccc(S(=O)(=O)N4CCOCC4)cc3)nc12`, the inhibition was 40.8% (active).

With `Cc1[nH]n(-c2ccccc2)c(=O)c1C(C[N+](=O)[O-])c1ccc(Br)cc1` (stereo not drawn), the inhibition was -5.3%.

For the molecule `O=C(/C=C\c1ccco1)c1ccc(NC(=O)c2ccco2)cc1`, the inhibition was 0.2%.

Turning to `O=C(Nc1ccccc1)Nc1ccno1`, the inhibition is 47.1% (active).

Consider `O=C(N/N=C/c1ccc(-c2ccc(S(=O)(=O)Nc3ncccn3)cc2)o1)c1cc2ccccc2cc1O`, for which the inhibition was 28.5%.

Take `Cc1ccc(-c2nn(-c3ccccc3)cc2/C=C2\SC(=S)N(CCCCCC(=O)O)C2=O)o1`: the inhibition is 37% (active).

As to `Cc1cc(-c2csc(N)n2)c(C)n1Cc1ccco1`, the inhibition was -4.05%.

As for `Nc1ccccc1NC1=CC(=O)CC(c2ccco2)C1` (stereo not drawn), the inhibition is 16.8%.

For `Cc1ccccc1S(=O)(=O)Nc1nc2ccccc2nc1N1CCc2ccccc2C1`, the inhibition was -3.1%.

For `O=C(NC(=S)Nc1cccc2c(O)cccc12)c1ccccc1[N+](=O)[O-]`, the inhibition is -1.65%.

In the case of `Cc1cc(=O)n2[nH]c(N)c(N=Nc3ccccc3F)c2n1`, the inhibition was -14.7%.

Regarding `O=c1c2ccccc2oc2cc(NCCCN3CCOCC3)ccc12`, the inhibition is 57.9% (active).

With `Fc1cccc(-n2c(-c3cccs3)nc3nc4ccccc4nc32)c1`, the inhibition was 30.1% (active).

Consider `c1ccc2c3c(cc(N4CCOCC4)c2c1)OC1(N2CCOCC2)CCCCC1O3` (stereo not drawn), for which the inhibition is 16%.

`Nc1c(C(=O)Nc2ccc(Br)cc2)sc2nc(-c3ccco3)ccc12`: the inhibition is 28.9%.

As for `Oc1cccc2c(NC(=S)Nc3ccc(SC(F)F)cc3)cccc12`, the inhibition is -6.1%.

For `CCCCCc1c2c(cc(O)c1C(=O)O)OC(=O)c1c(cc(OC)cc1C(=O)CCCC)O2`, the inhibition is 11.2%.

Regarding `O=C(Nc1ccc(N2CCOCC2)c2nonc12)C1CCCC1`, the inhibition was -18.9%.

Turning to `N=c1c(S(=O)(=O)c2ccc(Cl)cc2)cc2c(=O)n3ccccc3nc2n1Cc1ccco1`, the inhibition is -23.2%.

Regarding `NNC(=O)c1oc2nc(-c3ccco3)cc(-c3ccco3)c2c1N`, the inhibition is 9.15%.

Regarding `Cc1nc2ccccc2c(=O)n1/N=C/c1ccc(O)c(O)c1O`, the inhibition was 7.15%.

For `Cc1cc(OC(C(=O)O)c2ccccc2)c2c(C)c(Cc3ccccc3)c(=O)oc2c1` (stereo not drawn), the inhibition is 21.4%.

As to `Cc1occc1C(=O)N1CCN(c2ccccc2)CC1`, the inhibition is 0.55%.

Regarding `CCCCCn1c(NC(=O)c2ccco2)c(S(=O)(=O)c2ccc(C)cc2)c2nc3ccccc3nc21`, the inhibition was 6.85%.

Regarding `O=C1C=C(N(CCO)Cc2ccccc2)c2ccccc2C1=O`, the inhibition is 50.4% (active).

`Cc1ccc2c(SCC(=O)NCc3ccco3)nc(-c3ccc(F)cc3)nc2c1`: the inhibition is -4.7%.

Regarding `N#Cc1sc2nc(-c3ccccc3)cc(-c3ccco3)c2c1N`, the inhibition is 26.3%.

Turning to `CNc1nnc(-c2cc3ccccc3oc2=O)s1`, the inhibition was 23.1%.

For the molecule `CN(C(=S)Nc1cccnc1)c1ccc(O)cc1`, the inhibition was 5.3%.

For `Cc1cc[n+](-c2[nH]c(=O)sc2/C=N/N=C(\[O-])c2ccncc2)cc1`, the inhibition is -1.55%.

For `O=C1NC(=O)c2cc(NC(=O)C3CCCCC3)ccc21`, the inhibition was 25.4%.

Regarding `Nc1ccc(-c2nc3ccc(N)cc3[nH]2)cc1`, the inhibition is 66.3% (active).

On to `O=C(O)c1ccc(NS(=O)(=O)c2ccc3c(c2)C2C=CCC2C(c2ccccc2F)N3)cc1` (stereo not drawn), for which the inhibition was 3.15%.

Turning to `O=C1c2nc3cc(-c4ccco4)[nH]n3c(=O)c2CN1C1CCCCC1`, the inhibition was 29.8%.

As to `O=[N+]([O-])c1ccc(O)c(/C=N/NC(=S)Nc2ccc(Cl)cc2Cl)c1`, the inhibition is -23.9%.

For `Cc1nn2c3c(cnc2c1-c1ccc(Cl)cc1)C(=O)CC(c1ccco1)C3` (stereo not drawn), the inhibition is -0.9%.

Regarding `O=[N+]([O-])c1ccc(-c2ccc(C=Nc3cccc4ccccc34)o2)cc1`, the inhibition was 11.9%.

Take `N#C/C(=C\c1ccc(-c2ccc([N+](=O)[O-])cc2)o1)C(=O)Nc1nc(-c2cccs2)cs1`: the inhibition was 0.8%.

In the case of `COc1ccc(NC(=O)CN2C(=O)S/C(=C/c3cccn3-c3ccc(C(=O)O)cc3)C2=O)cc1`, the inhibition is 8%.

Regarding `COc1ccc2c(c1)CC/C(=C\C=C\c1ccccc1)C2=O`, the inhibition was 6.1%.

Regarding `CCOc1ccc2c(c1)C(NC(C)=O)C(=O)N2CCN1CCOCC1` (stereo not drawn), the inhibition is 37.8% (active).

For the molecule `CC(C)(C)OC(=O)c1c(N)n(CCCN2CCCC2=O)c2nc3ccccc3nc12`, the inhibition was 41.4% (active).

Turning to `Cc1ccc(-c2nc3cc(N)ccc3o2)cc1`, the inhibition is 55.7% (active).

As for `CCc1ccc2c(c1)C(NC(C)=O)C(=O)N2CCN1CCOCC1` (stereo not drawn), the inhibition was 30.8% (active).

As to `CCN(CC)C(=O)C1CCCN(C(=O)Nc2ccc3nsnc3c2)C1` (stereo not drawn), the inhibition is 17.5%.

`COCCn1c(-c2cccs2)csc1=Nc1cccnc1`: the inhibition is 3.35%.

As for `O=C1C=C(O)c2c(O)cccc2C1=O`, the inhibition was -24.9%.

Consider `O=C(O)/C=C/C(=O)Nc1ccc2c(c1)NC(=O)CO2`, for which the inhibition is -0.95%.

With `COc1ccc(C(=O)Nc2ccc(-c3nnn(CC(=O)NCc4ccco4)n3)cc2)cc1`, the inhibition was 26.7%.

For the molecule `Cc1ccc(C)c(-c2nc3ccc(N)cc3[nH]2)c1`, the inhibition is 57% (active).

For `COc1ccc2nc3cccc(OC)c3nc2c1`, the inhibition was 11.7%.

On to `CCOC(=O)c1sc(NC(=O)c2cccc(S(=O)(=O)N3CCc4ccccc43)c2)c(C#N)c1C`, for which the inhibition was -22.4%.

On to `CCCCn1c(=O)[nH]c(=O)c2c1nc(-c1ccc(-c3ccc(F)cc3)o1)n2C`, for which the inhibition is 21.7%.

Turning to `O=C(Nc1ccc2oc(=O)ccc2c1)c1ccc(-c2cccc(Cl)c2)o1`, the inhibition is 12.1%.

Regarding `CCOC(=O)C1CCN(C2=C(NS(=O)(=O)c3ccc(Br)cc3)C(=O)c3ccccc3C2=O)CC1`, the inhibition is -7.95%.

For the molecule `O=[N+]([O-])c1cc(Cl)cc(/C=N/NC(=S)Nc2ccc(S(=O)(=O)N3CCOCC3)cc2)c1O`, the inhibition was 80.5% (active).

For the molecule `S=C(Nc1ccc2nsnc2c1)N1CCCC1`, the inhibition is 35.6% (active).

`Cc1c(C(=O)c2ccc(Cl)cc2[N+](=O)[O-])c2ccccn2c1CCC#N`: the inhibition was 2.8%.

Consider `Cc1cc(C)c(S(=O)(=O)/N=C2/C=C(SCC(=O)O)C(=O)c3ccccc32)cc1C`, for which the inhibition is -10.7%.

For the molecule `Cc1c(C(=O)c2ccc(F)cc2F)c2ccccn2c1CCC#N`, the inhibition was 17.8%.

In the case of `COc1ccc2c(c1)CC/C(=C\Nc1ccc3c(c1)OCO3)C2=O`, the inhibition is -3.55%.

`CC(C)Cn1c(N)c(C(=O)NCC2CCCO2)c2nc3ccccc3nc21` (stereo not drawn): the inhibition is 34% (active).

As for `CCOC(=O)c1c(CSc2ccccc2)n(C)c2cc(Br)c(OCC(O)CNC(CO)(CO)CO)cc12` (stereo not drawn), the inhibition was 0.05%.

For the molecule `O=C1C=C(Nc2ccccc2C(=O)O)c2ccccc2C1=O`, the inhibition was -7.25%.

For `O=c1c2ccccc2nc2n1CCC2`, the inhibition is 31.4% (active).

As for `CC(=O)Nc1ccc(NC(=O)Cn2c(-c3ccc(F)cc3)cnc2SCC(=O)Nc2c(C)cccc2C)cc1`, the inhibition was -6.5%.

For `CCOc1ccc(C2Nc3cccc4cccc(c34)N2)cc1OC`, the inhibition was -29.6%.

Regarding `Nc1c(C(=O)NCc2ccco2)c2nc3ccccc3nc2n1CCc1ccccc1`, the inhibition is 11%.

Take `Cc1ccc(C)c(S(=O)(=O)c2c(N)n(/N=C/c3ccco3)c3nc4ccccc4nc23)c1`: the inhibition is -11.7%.

On to `CCOC(=O)N1CCc2c(sc3c2c(=O)n(Cc2ccccc2)c(=O)n3CC(=O)NCCOC)C1`, for which the inhibition was -6.7%.

For `CC(=O)Nc1ccc2nc3ccccc3nc2c1`, the inhibition is 36.7% (active).

As to `Cn1c(=O)n(C)c2cc(S(=O)(=O)NCCO)ccc21`, the inhibition was -3.1%.

On to `CC1=NN(c2ccccc2)C(=O)/C1=C\c1cn(CCC#N)nc1-c1ccc(Cl)cc1`, for which the inhibition is -15.8%.

Take `CCc1cc2c(=O)nc3n(c2s1)Cc1ccccc1/C3=C(/O)c1cccc([N+](=O)[O-])c1`: the inhibition is 17%.

Turning to `CCOC(=O)c1c(NC(=O)C2C3C=CC(CC3)C2C(=O)O)sc(C)c1CC` (stereo not drawn), the inhibition is 0.4%.

Take `C/C(=N\OCc1nc2ccccc2c(=O)n1/N=C/c1cc([N+](=O)[O-])ccc1O)c1ccccc1`: the inhibition was -16.2%.

Regarding `Cc1ccc(O)c(CNc2cccc3cccnc23)c1`, the inhibition was -18.2%.

Turning to `Oc1ccc(NCc2ccccc2OCc2ccccc2F)cc1`, the inhibition was -9.2%.

Regarding `O=[N+]([O-])c1ccc2[nH]c(O)c(N=NC(=S)Nc3cccnc3)c2c1`, the inhibition was -5.4%.

Take `Cc1cc(NCCO)c2cc(O)ccc2n1`: the inhibition was 57.5% (active).

With `O=C(NNc1cc(N2CCOCC2)nc(N2CCOCC2)n1)c1ccc([N+](=O)[O-])cc1`, the inhibition was 1.6%.

In the case of `CCc1cc2c(=O)c(Oc3ccccc3F)c(C)oc2c(CN(C)C)c1O`, the inhibition is 62.9% (active).

For the molecule `COCCn1c(-c2ccco2)nc2nc3ccccc3nc21`, the inhibition is 12.7%.

Regarding `CCOc1cc(C2c3c(oc4ccccc4c3=O)C(=O)N2c2nccs2)ccc1O` (stereo not drawn), the inhibition was -2.15%.
